In the supplement of paper PMC6897291:
Structures can show the parent of a compound that is named as a salt.

How the values were obtained:
[1] = tested on: RIVA; assay: growth inhibition by drug plus 177Lu-lilotomab satetraxetan (1 - RLU/untreated control) (fraction); higher = stronger inhibition; details: 177Lu-lilotomab satetraxetan 0.5 ug/ml
Procedure, shortened: (§1)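 RIVA or U-2932 cells, untreated or pretreated 18 h with a radiolabelled anti-CD37 antibody conjugate (~600 MBq/mg; 0.5 µg/ml RIVA, 1 µg/ml U-2932), were washed and seeded at 3,000 cells/well on plates pre-printed with the Selleck Cambridge Cancer Compound library. Doses were 10/100 nM (RIVA) or 10/1,000 nM (U-2932). RealTime-Glo luminescence was read daily from day 3 after 1 h at 37°C. Growth inhibition is 1 − RLU/mean of 48 untreated no-drug wells per plate.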

[2] = tested on: U-2932; assay: growth inhibition by drug alone (1 - RLU/untreated control) (fraction); higher = stronger inhibition; details: 177Lu-lilotomab satetraxetan 0 ug/ml
Procedure, shortened: as §1

[3] = tested on: RIVA; assay: as above; details: 177Lu-lilotomab satetraxetan 0 ug/ml
Procedure, shortened: as §1

[4] = tested on: U-2932; assay: growth inhibition by drug plus 177Lu-lilotomab satetraxetan (1 - RLU/untreated control) (fraction); higher = stronger inhibition; details: 177Lu-lilotomab satetraxetan 1 ug/ml
Procedure, shortened: as §1

Compound | growth inhibition by drug plus 177Lu-lilotomab satetraxetan ([1]; 100 nM, time (day): 5) | growth inhibition by drug plus 177Lu-lilotomab satetraxetan ([1]; 100 nM, time (day): 6) | growth inhibition by drug alone ([2]; 10 nM, time (day): 3) | growth inhibition by drug alone ([2]; 10 nM, time (day): 4) | growth inhibition by drug alone ([2]; 10 nM, time (day): 5) | growth inhibition by drug alone ([2]; 10 nM, time (day): 6) | growth inhibition by drug alone ([2]; 1000 nM, time (day): 3) | growth inhibition by drug alone ([2]; 1000 nM, time (day): 4) | growth inhibition by drug alone ([2]; 1000 nM, time (day): 5) | growth inhibition by drug alone ([2]; 1000 nM, time (day): 6) | growth inhibition by drug alone ([3]; 10 nM, time (day): 3) | growth inhibition by drug alone ([3]; 10 nM, time (day): 4) | growth inhibition by drug alone ([3]; 10 nM, time (day): 5) | growth inhibition by drug alone ([3]; 10 nM, time (day): 6) | growth inhibition by drug alone ([3]; 100 nM, time (day): 3) | growth inhibition by drug alone ([3]; 100 nM, time (day): 4) | growth inhibition by drug alone ([3]; 100 nM, time (day): 5) | growth inhibition by drug alone ([3]; 100 nM, time (day): 6) | growth inhibition by drug plus 177Lu-lilotomab satetraxetan ([4]; 10 nM, time (day): 3) | growth inhibition by drug plus 177Lu-lilotomab satetraxetan ([4]; 10 nM, time (day): 4) | growth inhibition by drug plus 177Lu-lilotomab satetraxetan ([4]; 10 nM, time (day): 5) | growth inhibition by drug plus 177Lu-lilotomab satetraxetan ([4]; 10 nM, time (day): 6) | growth inhibition by drug plus 177Lu-lilotomab satetraxetan ([4]; 1000 nM, time (day): 3) | growth inhibition by drug plus 177Lu-lilotomab satetraxetan ([4]; 1000 nM, time (day): 4) | growth inhibition by drug plus 177Lu-lilotomab satetraxetan ([4]; 1000 nM, time (day): 5) | growth inhibition by drug plus 177Lu-lilotomab satetraxetan ([4]; 1000 nM, time (day): 6) | growth inhibition by drug plus 177Lu-lilotomab satetraxetan ([1]; 10 nM, time (day): 3) | growth inhibition by drug plus 177Lu-lilotomab satetraxetan ([1]; 10 nM, time (day): 4) | growth inhibition by drug plus 177Lu-lilotomab satetraxetan ([1]; 10 nM, time (day): 5) | growth inhibition by drug plus 177Lu-lilotomab satetraxetan ([1]; 10 nM, time (day): 6) | growth inhibition by drug plus 177Lu-lilotomab satetraxetan ([1]; 100 nM, time (day): 3) | growth inhibition by drug plus 177Lu-lilotomab satetraxetan ([1]; 100 nM, time (day): 4)
CC(C)(C)c1cc(NC(=O)Nc2ccc(-c3cn4c(n3)sc3cc(OCCN5CCOCC5)ccc34)cc2)no1 [Quizartinib (AC220)] | 0.377 | 0.391 | – | – | – | – | – | – | – | – | – | – | – | – | – | – | – | – | – | – | – | – | – | – | – | – | – | – | – | – | – | –
Cc1cc(O)c2c(c1)C(=O)c1cccc(O)c1C2=O [Chrysophanic acid (Chrysophanol)] | 0.559 | 0.574 | -0.0586 | -0.0671 | -0.0488 | 0.0657 | -0.0803 | -0.0522 | -0.0654 | 0.0406 | -0.266 | -0.269 | -0.305 | -0.322 | -0.0635 | -0.135 | -0.0963 | -0.115 | -0.0546 | -0.0035 | 0.0467 | 0.1 | -0.0941 | -0.0464 | -0.00693 | 0.13 | 0.425 | 0.48 | 0.511 | 0.511 | 0.489 | 0.543
O=C(O)c1ccc2cc(-c3ccc(O)c(C45CC6CC(CC(C6)C4)C5)c3)ccc2c1 | 0.518 | 0.526 | 0.159 | 0.0954 | -0.0581 | -0.0515 | 0.757 | 0.836 | 0.861 | 0.877 | 0.00625 | 0.0377 | -0.0188 | -0.334 | -0.285 | -0.127 | -0.181 | -0.353 | 0.108 | 0.127 | 0.182 | 0.221 | 0.737 | 0.802 | 0.838 | 0.847 | 0.642 | 0.675 | 0.699 | 0.702 | 0.404 | 0.512
O=c1c(O)c(-c2ccc(O)c(O)c2)oc2cc(O)cc(O)c12 [Quercetin (Sophoretin)] | 0.48 | 0.508 | 0.129 | 0.074 | -0.0824 | -0.0972 | 0.0543 | 0.0523 | 0.0143 | -0.101 | -0.0527 | -0.036 | -0.117 | -0.426 | -0.494 | -0.296 | -0.357 | -0.683 | 0.0451 | 0.0897 | 0.166 | 0.21 | 0.0503 | 0.0821 | 0.135 | 0.211 | 0.546 | 0.61 | 0.613 | 0.619 | 0.346 | 0.469
C[C@@H](O[C@H]1OCCN(Cc2n[nH]c(=O)[nH]2)[C@H]1c1ccc(F)cc1)c1cc(C(F)(F)F)cc(C(F)(F)F)c1 [Aprepitant (MK-0869)] | 0.441 | 0.419 | -0.0806 | -0.0554 | -0.0486 | 0.0358 | -0.0765 | -0.0282 | -0.0265 | -0.0573 | -0.223 | -0.258 | -0.291 | -0.358 | -0.233 | -0.342 | -0.277 | -0.366 | -0.142 | -0.123 | -0.143 | -0.121 | -0.075 | 0.0386 | 0.0779 | 0.19 | 0.306 | 0.465 | 0.481 | 0.488 | 0.319 | 0.43
CCn1c(-c2nonc2N)nc2c(C#CC(C)(C)O)ncc(OC[C@H]3CCCNC3)c21 | 0.42 | 0.413 | 0.0651 | 0.0169 | -0.0977 | -0.22 | 0.654 | 0.769 | 0.826 | 0.861 | 0.0369 | -0.0639 | -0.133 | -0.326 | -0.134 | -0.204 | -0.217 | -0.34 | -0.0148 | 0.000859 | -0.00972 | 0.0167 | 0.596 | 0.736 | 0.792 | 0.836 | 0.28 | 0.464 | 0.475 | 0.494 | 0.315 | 0.41
COc1cc2c(cc1OC)CN(CCc1ccc(NC(=O)c3cccc4c(=O)c5cccc(OC)c5[nH]c34)cc1)CC2 [Elacridar] | 0.424 | 0.403 | -0.00987 | 0.00491 | 0.00725 | 0.0766 | 0.114 | 0.0649 | 0.000978 | -0.0858 | -0.196 | -0.178 | -0.24 | -0.531 | -0.21 | -0.258 | -0.283 | -0.457 | -0.0285 | 0.00551 | 0.0106 | 0.107 | 0.0477 | 0.0502 | 0.0374 | -0.0614 | 0.3 | 0.468 | 0.491 | 0.503 | 0.263 | 0.407
CO[C@H]1/C=C\C=C(/C)C(=O)NC2=CC(=O)C(NCCN(C)C)=C(C[C@@H](C)C[C@H](OC)[C@H](O)[C@@H](C)/C=C(\C)[C@@H]1OC(N)=O)C2=O [17-DMAG HCl (Alvespimycin)] | 0.982 | 0.987 | 0.163 | 0.099 | -0.033 | -0.0727 | 0.944 | 0.979 | 0.985 | 0.986 | 0.132 | 0.103 | 0.0633 | -0.0974 | 0.922 | 0.953 | 0.961 | 0.96 | 0.0703 | 0.119 | 0.177 | 0.21 | 0.956 | 0.982 | 0.988 | 0.99 | 0.602 | 0.624 | 0.637 | 0.653 | 0.96 | 0.98
Cc1cnc(Nc2ccc(OCCN3CCCC3)cc2)nc1Nc1cccc(S(=O)(=O)NC(C)(C)C)c1 | 0.289 | 0.307 | -0.0562 | -0.0523 | -0.0582 | -0.0993 | 0.149 | 0.111 | -0.00563 | 0.00366 | -0.231 | -0.238 | -0.322 | -0.459 | -0.338 | -0.438 | -0.41 | -0.775 | -0.0587 | -0.0475 | -0.0161 | 0.0198 | 0.127 | 0.122 | 0.0513 | 0.0765 | 0.273 | 0.437 | 0.468 | 0.492 | 0.205 | 0.275
O=C1C(Cl)=C(NCCN2CCOCC2)C(=O)c2ncccc21 | 0.626 | 0.631 | 0.114 | 0.106 | 0.0132 | 0.0178 | 0.227 | 0.184 | 0.124 | 0.0852 | 0.0132 | 0.0904 | -0.00365 | -0.238 | 0.102 | 0.139 | 0.12 | 0.0933 | 0.114 | 0.165 | 0.247 | 0.272 | 0.201 | 0.211 | 0.241 | 0.349 | 0.584 | 0.632 | 0.638 | 0.641 | 0.591 | 0.62
Nc1ccn([C@@H]2O[C@H](CO)[C@@H](O)[C@@H]2O)c(=O)n1 [Cytarabine] | 0.793 | 0.81 | -0.00637 | 0.0194 | -0.0299 | -0.0808 | 0.484 | 0.568 | 0.585 | 0.6 | -0.0997 | -0.0678 | -0.108 | -0.326 | -0.231 | 0.0413 | 0.0792 | 0.023 | -0.0521 | 0.00463 | -0.0153 | -0.0601 | 0.688 | 0.801 | 0.859 | 0.89 | 0.51 | 0.601 | 0.632 | 0.644 | 0.655 | 0.771
CN1CCN(c2cccc(Nc3nc4c(-c5ccc(S(C)(=O)=O)cc5)cccn4n3)c2)CC1 | 0.425 | 0.401 | 0.0344 | 0.0428 | 0.0368 | 0.113 | 0.028 | 0.0442 | 0.0461 | 0.102 | -0.0335 | -0.0683 | -0.203 | -0.505 | -0.0314 | -0.0426 | -0.0675 | -0.155 | 0.0292 | 0.0656 | 0.062 | 0.17 | -0.0239 | 0.0604 | 0.101 | 0.21 | 0.369 | 0.484 | 0.496 | 0.524 | 0.396 | 0.419
CC(C)Oc1cc(Nc2nc(N[C@@H](C)c3ccc(F)cn3)ncc2Cl)n[nH]1 | 0.57 | 0.574 | 0.14 | 0.0983 | -0.0668 | -0.0699 | 0.0367 | 0.0436 | -0.032 | -0.0869 | 0.0887 | 0.104 | 0.0671 | -0.147 | -0.29 | -0.178 | -0.215 | -0.331 | 0.116 | 0.157 | 0.213 | 0.262 | 0.11 | 0.174 | 0.221 | 0.323 | 0.626 | 0.642 | 0.679 | 0.662 | 0.487 | 0.557
